In assay [1] the target is T1, Muscle, skeletal receptor tyrosine-protein kinase (Homo sapiens) (UniProt O15146).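 Further: reported value is the mean percent inhibition of MuSK kinase.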
T1 sequence (whole entry): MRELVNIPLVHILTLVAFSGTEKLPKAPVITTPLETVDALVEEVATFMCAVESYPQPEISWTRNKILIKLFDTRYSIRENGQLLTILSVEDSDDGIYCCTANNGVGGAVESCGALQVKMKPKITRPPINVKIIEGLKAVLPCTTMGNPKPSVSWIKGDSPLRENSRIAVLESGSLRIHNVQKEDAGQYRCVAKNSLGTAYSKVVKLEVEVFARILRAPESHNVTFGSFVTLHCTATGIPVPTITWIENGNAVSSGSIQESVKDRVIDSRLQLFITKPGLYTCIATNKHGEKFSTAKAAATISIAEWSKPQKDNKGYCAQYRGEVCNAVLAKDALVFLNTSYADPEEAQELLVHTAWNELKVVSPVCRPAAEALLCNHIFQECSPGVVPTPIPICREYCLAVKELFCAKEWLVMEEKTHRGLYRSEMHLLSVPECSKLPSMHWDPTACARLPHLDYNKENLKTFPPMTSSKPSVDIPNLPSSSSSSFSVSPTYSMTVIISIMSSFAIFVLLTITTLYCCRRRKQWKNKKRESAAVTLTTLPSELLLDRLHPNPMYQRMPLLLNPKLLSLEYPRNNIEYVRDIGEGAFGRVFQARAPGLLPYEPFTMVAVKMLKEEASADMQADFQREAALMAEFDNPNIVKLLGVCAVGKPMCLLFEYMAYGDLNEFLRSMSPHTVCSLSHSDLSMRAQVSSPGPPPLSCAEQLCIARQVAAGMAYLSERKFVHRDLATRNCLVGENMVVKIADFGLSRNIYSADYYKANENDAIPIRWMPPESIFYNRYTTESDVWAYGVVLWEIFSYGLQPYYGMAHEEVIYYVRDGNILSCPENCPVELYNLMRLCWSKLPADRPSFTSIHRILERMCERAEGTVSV
As to conditions: at 1 µM.

In assay [2] the target is Platelet-derived growth factor receptor alpha (Homo sapiens) (UniProt P16234). As to conditions: at 0.1 µM.
The target is the same in assay [3]. The note with it: at 1 µM.
The subject of assay [4] is Platelet-derived growth factor receptor alpha (Homo sapiens), P16234 [D842V]. The note with it: at 0.1 µM.
Assay [5] has the same test system. The note with it: at 1 µM.
For assay [6], the system named is Platelet-derived growth factor receptor alpha (Homo sapiens), P16234 [T674I]. As to conditions: at 0.1 µM.
For assay [7] the test system is unchanged. As to conditions: at 1 µM.
The test system of assay [8] is Platelet-derived growth factor receptor alpha (Homo sapiens), P16234 [V561D]. As to conditions: at 0.1 µM.
Assay [9] has the same test system. The note with it: at 1 µM.
Assay [10] addresses Platelet-derived growth factor receptor beta (Homo sapiens) (UniProt P09619). As to conditions: at 0.1 µM.
The target is the same in assay [11]. The note with it: at 1 µM.
The target of assay [12] is Tyrosine-protein kinase FRK (Homo sapiens) (UniProt P42685). The note with it: at 0.1 µM.
Assay [13] shares this target. The note with it: at 1 µM.
Assay [14] addresses Protein-tyrosine kinase 2-beta (Homo sapiens) (UniProt Q14289). The note with it: at 0.1 µM.
Assay [15] shares this target. The note with it: at 1 µM.
Assay [16] addresses Proto-oncogene tyrosine-protein kinase receptor Ret (Homo sapiens) (UniProt P07949). As to conditions: at 0.1 µM.
Assay [17] shares this target. The note with it: at 1 µM.
For assay [18], the system named is Proto-oncogene tyrosine-protein kinase receptor Ret (Homo sapiens), P07949 [V804L]. The note with it: at 0.1 µM.
For assay [19] the test system is unchanged. As to conditions: at 1 µM.
Assay [20] relates to Proto-oncogene tyrosine-protein kinase receptor Ret (Homo sapiens), P07949 [Y791F]. As to conditions: at 0.1 µM.

Structures are written as SMILES.

Platelet-derived growth factor receptor beta (Homo sapiens), sequence (P09619 whole entry): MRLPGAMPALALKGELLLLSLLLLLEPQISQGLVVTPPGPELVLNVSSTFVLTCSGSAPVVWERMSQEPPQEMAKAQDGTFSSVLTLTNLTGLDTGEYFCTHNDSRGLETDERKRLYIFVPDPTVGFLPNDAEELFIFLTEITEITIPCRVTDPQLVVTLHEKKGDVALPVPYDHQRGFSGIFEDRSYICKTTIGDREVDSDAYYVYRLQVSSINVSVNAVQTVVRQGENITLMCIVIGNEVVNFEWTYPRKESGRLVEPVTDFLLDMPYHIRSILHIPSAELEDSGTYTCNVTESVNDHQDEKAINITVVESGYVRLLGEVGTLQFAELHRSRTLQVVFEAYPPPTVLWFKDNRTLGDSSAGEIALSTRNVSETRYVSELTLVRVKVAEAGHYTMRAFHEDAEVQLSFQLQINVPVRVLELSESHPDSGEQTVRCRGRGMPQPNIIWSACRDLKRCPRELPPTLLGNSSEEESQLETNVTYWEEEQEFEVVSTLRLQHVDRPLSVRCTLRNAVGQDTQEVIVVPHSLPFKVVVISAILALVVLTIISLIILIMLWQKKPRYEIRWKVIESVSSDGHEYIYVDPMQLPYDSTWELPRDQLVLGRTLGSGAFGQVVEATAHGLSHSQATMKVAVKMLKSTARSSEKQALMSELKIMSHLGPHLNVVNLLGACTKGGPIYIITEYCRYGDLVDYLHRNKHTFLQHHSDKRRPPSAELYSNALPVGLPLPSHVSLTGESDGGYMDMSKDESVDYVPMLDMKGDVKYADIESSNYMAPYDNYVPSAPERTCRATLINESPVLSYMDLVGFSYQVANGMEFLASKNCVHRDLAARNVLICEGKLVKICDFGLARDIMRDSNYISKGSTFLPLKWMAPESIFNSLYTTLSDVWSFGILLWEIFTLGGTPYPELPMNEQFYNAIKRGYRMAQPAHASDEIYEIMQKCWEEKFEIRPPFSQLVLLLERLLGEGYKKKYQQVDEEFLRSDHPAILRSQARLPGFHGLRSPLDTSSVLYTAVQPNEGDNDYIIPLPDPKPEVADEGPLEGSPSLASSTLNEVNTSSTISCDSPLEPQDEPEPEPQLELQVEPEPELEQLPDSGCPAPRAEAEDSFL
Platelet-derived growth factor receptor alpha (Homo sapiens), P16234 [D842V], sequence (P16234 whole entry D842V): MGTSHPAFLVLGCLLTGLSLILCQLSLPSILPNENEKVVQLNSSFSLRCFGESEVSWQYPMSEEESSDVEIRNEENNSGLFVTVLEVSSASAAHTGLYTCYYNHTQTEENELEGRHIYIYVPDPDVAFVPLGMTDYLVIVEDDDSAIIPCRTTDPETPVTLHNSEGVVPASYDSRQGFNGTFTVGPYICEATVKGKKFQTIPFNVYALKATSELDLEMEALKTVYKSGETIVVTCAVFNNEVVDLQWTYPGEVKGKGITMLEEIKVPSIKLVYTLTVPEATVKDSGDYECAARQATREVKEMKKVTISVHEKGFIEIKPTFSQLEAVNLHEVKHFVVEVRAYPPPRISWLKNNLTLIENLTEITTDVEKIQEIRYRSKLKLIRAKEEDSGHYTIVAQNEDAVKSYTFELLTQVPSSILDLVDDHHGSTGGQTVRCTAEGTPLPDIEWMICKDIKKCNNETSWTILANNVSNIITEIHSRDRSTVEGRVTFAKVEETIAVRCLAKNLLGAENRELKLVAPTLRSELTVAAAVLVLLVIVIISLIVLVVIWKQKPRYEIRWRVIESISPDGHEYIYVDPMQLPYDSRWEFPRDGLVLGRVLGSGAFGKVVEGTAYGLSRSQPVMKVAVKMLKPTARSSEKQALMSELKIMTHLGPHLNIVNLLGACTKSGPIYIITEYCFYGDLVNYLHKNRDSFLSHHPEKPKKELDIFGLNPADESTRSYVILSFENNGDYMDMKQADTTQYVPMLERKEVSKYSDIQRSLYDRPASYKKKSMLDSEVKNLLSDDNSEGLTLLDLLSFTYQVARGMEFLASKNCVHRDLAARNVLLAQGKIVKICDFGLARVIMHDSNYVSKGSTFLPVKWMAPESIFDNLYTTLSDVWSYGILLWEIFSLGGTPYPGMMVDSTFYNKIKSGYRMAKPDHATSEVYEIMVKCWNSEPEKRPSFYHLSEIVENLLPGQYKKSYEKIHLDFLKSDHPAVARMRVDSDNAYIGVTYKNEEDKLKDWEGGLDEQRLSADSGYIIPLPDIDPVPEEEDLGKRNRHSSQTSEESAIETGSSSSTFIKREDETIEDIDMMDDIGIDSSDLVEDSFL
Platelet-derived growth factor receptor alpha (Homo sapiens), P16234 [V561D], sequence (P16234 whole entry V561D): as the sequence (P16234 whole entry D842V) above, with V561D, V842D counted along it
Proto-oncogene tyrosine-protein kinase receptor Ret (Homo sapiens), sequence (P07949 whole entry): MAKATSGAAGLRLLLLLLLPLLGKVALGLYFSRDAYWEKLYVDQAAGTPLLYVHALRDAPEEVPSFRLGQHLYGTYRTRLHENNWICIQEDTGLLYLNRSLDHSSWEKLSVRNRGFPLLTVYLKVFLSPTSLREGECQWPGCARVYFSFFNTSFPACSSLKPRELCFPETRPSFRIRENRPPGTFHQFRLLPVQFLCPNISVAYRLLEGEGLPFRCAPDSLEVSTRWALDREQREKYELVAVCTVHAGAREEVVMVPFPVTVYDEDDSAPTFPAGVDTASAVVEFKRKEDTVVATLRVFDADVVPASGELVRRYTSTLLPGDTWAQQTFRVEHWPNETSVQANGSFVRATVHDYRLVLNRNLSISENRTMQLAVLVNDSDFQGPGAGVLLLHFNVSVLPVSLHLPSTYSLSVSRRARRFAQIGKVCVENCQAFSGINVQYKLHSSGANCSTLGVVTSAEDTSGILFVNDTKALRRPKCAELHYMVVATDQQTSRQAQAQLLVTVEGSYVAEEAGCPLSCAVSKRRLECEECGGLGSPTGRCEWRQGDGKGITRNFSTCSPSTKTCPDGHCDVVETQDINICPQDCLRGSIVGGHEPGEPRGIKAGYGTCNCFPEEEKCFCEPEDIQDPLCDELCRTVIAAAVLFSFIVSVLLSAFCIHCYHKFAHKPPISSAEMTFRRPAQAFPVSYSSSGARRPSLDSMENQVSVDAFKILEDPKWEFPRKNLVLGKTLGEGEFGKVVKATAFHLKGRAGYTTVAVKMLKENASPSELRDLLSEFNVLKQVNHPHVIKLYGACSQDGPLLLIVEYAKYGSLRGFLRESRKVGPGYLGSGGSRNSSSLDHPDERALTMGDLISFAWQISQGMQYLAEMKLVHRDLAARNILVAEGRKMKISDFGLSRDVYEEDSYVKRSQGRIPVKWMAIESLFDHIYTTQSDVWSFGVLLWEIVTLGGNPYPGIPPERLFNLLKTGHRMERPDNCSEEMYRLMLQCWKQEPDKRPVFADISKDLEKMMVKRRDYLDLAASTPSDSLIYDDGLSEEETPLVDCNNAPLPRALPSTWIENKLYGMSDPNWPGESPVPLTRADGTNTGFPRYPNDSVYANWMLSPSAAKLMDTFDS
Tyrosine-protein kinase FRK (Homo sapiens), sequence (P42685 whole entry): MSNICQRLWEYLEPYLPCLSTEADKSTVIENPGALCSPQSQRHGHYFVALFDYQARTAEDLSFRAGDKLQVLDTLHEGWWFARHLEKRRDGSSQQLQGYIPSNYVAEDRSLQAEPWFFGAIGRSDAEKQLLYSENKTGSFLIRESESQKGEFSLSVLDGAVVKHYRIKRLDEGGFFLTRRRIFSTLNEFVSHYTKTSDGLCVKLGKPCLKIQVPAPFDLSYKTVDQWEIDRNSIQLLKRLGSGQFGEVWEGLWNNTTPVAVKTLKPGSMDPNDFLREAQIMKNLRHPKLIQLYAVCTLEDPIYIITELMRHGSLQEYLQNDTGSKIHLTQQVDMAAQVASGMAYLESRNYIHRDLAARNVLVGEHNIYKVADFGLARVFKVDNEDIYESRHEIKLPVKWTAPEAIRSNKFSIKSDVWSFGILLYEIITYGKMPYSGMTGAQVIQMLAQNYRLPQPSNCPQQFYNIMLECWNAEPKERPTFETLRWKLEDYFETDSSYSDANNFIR

Turning to `COc1cccc(COc2cc(-n3cnc4ccccc43)sc2C(N)=O)c1`, the inhibition is -3.86% in assay [1]; 4.14% in assay [2]; 14.5% in assay [3]; 0.88% in assay [4]; 6.81% in assay [5]; 1.86% in [6]. The inhibition is -0.65% in assay [7]; 0.87% in assay [8]; 5.54% in assay [9]; 0.6% in assay [10]; 8.32% in assay [11]; 0% in [12]. Besides, the inhibition in [13] was 0.01%; in assay [14] it was -3.42%; in assay [15] it was -2.02%; in assay [16], 0.11%; in [17], 7.33%; in assay [18], 0.81%. Moreover, the inhibition in assay [19] turned out to be 0.07%; in assay [20] it was 0.47%.

Consider `Cc1cc(-c2ccco2)cc(C)c1/C=C/c1cncc(-c2nn[nH]n2)c1`, for which the inhibition in assay [1] is -4.43%; in [2], 5.56%; in [3], 9.36%; in assay [4], 3.41%; in assay [5] it was 3.27%; in assay [6], 2.56%. In addition, the inhibition was 3.42% in [7]; 2.25% in assay [8]; 7% in assay [9]; 0.05% in assay [10]; 2.67% in assay [11]; -0.44% in assay [12]. Besides, the inhibition in [13] is -0.05%; in assay [14], 1.24%; in assay [15], 0%; in [16], 1.88%; in assay [17], 3.21%; in assay [18] it was 8.81%. Also, the inhibition in assay [19] is 1.72%; in assay [20], 2.21%.

As for `NC(=O)c1sc(-n2cnc3cc(C(F)(F)F)ccc32)cc1OCc1ccccc1Br`, the inhibition is -0.86% in assay [1]; 7.64% in assay [2]; 6.52% in assay [3]; 4.16% in [4]; 5.38% in [5]; 3.44% in assay [6]. Moreover, the inhibition amounted to 2.59% in assay [7]; 3.5% in [8]; 4.58% in assay [9]; 3.03% in assay [10]; 5.82% in [11]; 0.62% in assay [12]. The inhibition in assay [13] was -0.62%; in assay [14] it was 3.52%; in assay [15], -2.94%; in assay [16] it was 5.91%; in assay [17], 2.23%; in assay [18], 1.83%. Besides, the inhibition was found to be 11.6% in assay [19] and 2.29% in [20].

With `CCn1c(-c2nonc2N)nc2c(C#CC(C)(C)O)nc(O[C@@H](CN)c3ccccc3)cc21`, the inhibition in assay [1] was determined as 1.93%; in [2], 32%; in assay [3], 70.5%; in assay [4], 49.8%; in assay [5] it was 89.5%; in [6], 34.5%. Besides, the inhibition in [7] was 86.8%; in assay [8], 29.6%; in assay [9] it was 79.3%; in assay [10], 50.3%; in [11], 79.5%; in assay [12], -0.39%. Also, the inhibition in assay [13] was 0.63%; in assay [14], 27%; in assay [15], 80.1%; in assay [16], 41.7%; in [17] it was 90%; in [18], 9.12%. The inhibition in [19] was determined as 47.7%; in assay [20], 41.8%.

Turning to `NS(=O)(=O)c1ccc(-c2ccc3c(NC(=O)C4CC4)n[nH]c3c2)cc1`, the inhibition in assay [1] was 8.82%; in assay [2] it was 5.05%; in assay [3], 15.1%; in assay [4], 1.45%; in assay [5], 5.77%; in assay [6], 2.04%. Besides, the inhibition in assay [7] is 1.43%; in [8] it was -0.07%; in assay [9], 8.8%; in assay [10], 6.55%; in assay [11], 5.87%; in [12], 1.62%. Also, the inhibition in assay [13] came to 1.3%; in assay [14] it was 6.65%; in [15], 5.61%; in assay [16], 3%; in [17], 8.48%; in assay [18] it was 2.82%. For the same molecule, the inhibition in [19] is 4.4%; in assay [20], 3.34%.

With `COc1cccc(-n2ncc3c(N/N=C/c4ccncc4)ncnc32)c1`, the inhibition in [1] came out at 45.6%; in assay [2], 43%; in assay [3] it was 79.5%; in [4] it was 44.4%; in assay [5], 87.3%; in assay [6], 25.4%. For the same molecule, the inhibition in [7] stood at 82.4%; in assay [8], 40.4%; in assay [9] it was 84.7%; in [10], 45%; in assay [11] it was 81.2%; in [12], 2.72%. Further, the inhibition came out at 5.75% in assay [13]; 11.5% in assay [14]; 16.5% in assay [15]; 9.73% in assay [16]; 50.3% in assay [17]; 7.23% in assay [18]. Besides, the inhibition was 31.1% in assay [19] and 18.4% in assay [20].

In the case of `CCn1c(-c2nonc2N)nc2c(C#CC(C)(C)O)ncc(OC[C@@H]3CCCN3)c21`, the inhibition in [1] is -3.74%; in assay [2] it was 5.65%; in assay [3] it was 24.4%; in assay [4] it was 7.78%; in assay [5], 44.4%; in assay [6], 4.92%. For the same molecule, the inhibition was 26.6% in assay [7]; 2.28% in assay [8]; 22.3% in assay [9]; 8.36% in [10]; 47.2% in assay [11]; -0.88% in assay [12]. Moreover, the inhibition in assay [13] is 0.68%; in assay [14], 1.89%; in assay [15], 23%; in [16], 3.87%; in assay [17] it was 25.2%; in [18], 0.45%. The inhibition in [19] was found to be 2.53%; in [20], 3%.

These data come from ChEMBL document CHEMBL1961873, “Compounds: GSK PKIS; Assays: Nanosyn kinase panel” (2012).
